Bioassay records from PubChem BioAssay.
In the library only some 8% were active in any assay of this set; here they are far more common.
SW480 rereplic = inducers of DNA re-replication in SW480 colon cancer cells; 340,000 compounds, 1.8% hits; Potency, µM (series often up to 46.1 µM), inactives show at the highest dose re-replication activation, usual class: activators; SW480 DNA re-replication, Hoechst DNA content imaging, 48 h; AID 624297; further: % of control where 0% means no effect; nearly all actives have a fitted effect of over 55% in size
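Cells (250 per well) received 23 nL compound or DMSO by pin tool and were kept 48 hr at 37 C, 5% CO2. Nuclei were then stained with Hoechst for 40 min and scanned for DNA content.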
KB-V1 cytotox = KB-V1 MDR subline cytotoxicity; Potency, µM (series often up to 46.1 µM), hits mostly cytotoxic; KB-V1 MDR cells viability, CellTiter-Glo, 72 h; 400,000 compounds, 3.4% hits; further: on the % scale 0 is the no-effect control and ±100 the full control effect; nearly all actives have a fitted effect of over 60% in size
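Compound-treated KB-V1 multidrug-resistant cells, 72 h, 37 degrees C; viability by CellTiter-Glo. Fitted qHTS curves give the values.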
HT1080NT lethal = kills 2HG-producing HT-1080-NT fibrosarcoma cells; HT-1080-NT fibrosarcoma viability, CellTiter-Glo ATP luminescence, 48 h; 360,000 compounds, 1.6% hits; Potency, µM (series often up to 46.1 µM), inactives show at the highest dose activity, negative = less viability, most hits filed as cytotoxic;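 further: NT is the 2HG producing partner of a matched IDH1 knockdown line; 0% = DMSO-treated cells and -100% = media-only wells without cells; nearly all actives have a fitted effect of over 55% in size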
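Compounds were tested in concentration-response format on HT-1080-NT cells for 48 hours at 37 degrees C. Cell viability came from CellTiter-Glo luminescence; curves were classified by r2, response magnitude and activity.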
HT1080 IDH1KD tx = kills HT-1080 cells with IDH1 knockdown. HT-1080 IDH1 knockdown viability, ATP luminescence, 48 h. Potency, µM (titrated, usually from 46.1 µM), for the others: at the highest dose activity, negative = toxicity, usual class: cytotoxic. 360,000 compounds, 2% hits. AID 686971;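 further: 0% = DMSO wells and -100% = cell-free medium wells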
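CellTiter-Glo luminescence after 48 h compound exposure at 37 degrees C of IDH1-knockdown HT-1080 cells in 5% FBS RPMI. %Activity scaled between DMSO wells and cell-free media wells, with curves fitted and assigned curve classes.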
MCF10A rereplic = DNA re-replication induction in MCF 10a cells. MCF 10A DNA re-replication, Hoechst nuclear intensity, 48 h. Potency, µM (doses to about 46.1 µM), inactives show at the highest dose activity, positive = re-replication, actives largely listed as activators. 350,000 compounds, 2.9% hits. AID 624296; further: % of control where 0% means no effect; nearly all actives have a fitted effect of over 50% in size
KB-3-1 cytotox = kills parental KB-3-1 adenocarcinoma cells. KB-3-1 viability, CellTiter-Glo ATP luminescence, 72 h. 400,000 compounds, 1.4% hits. Potency, µM (doses to about 46.1 µM), actives largely listed as cytotoxic; further: on the % scale 0 is the no-effect control and ±100 the full control effect; nearly all actives have a fitted effect of over 60% in size
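Cytotoxicity in the drug-sensitive parental line KB-3-1 was scored as loss of CellTiter-Glo luminescence following 72 h incubation with compound. Values come from curve fitting of normalized concentration-response data.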
The depositor's hits bear a star; i = inactive; ? = inconclusive; nt = no result shown; [ ] = remark or other dose. The call rests on the fitted dose curve; in most records, active means well fitted curve in the direction sought with a large enough effect; inconclusive means small, poorly fitted or top-dose-only effect, or another doubt; inactive means no such curve, though single readings can be large; an effect the other way counts as inactive or inconclusive. Potency means the concentration at half of the fitted maximal effect.

SMILES	SW480 rereplic	KB-V1 cytotox	HT1080NT lethal	HT1080 IDH1KD tx	MCF10A rereplic	KB-3-1 cytotox
Cc1ccccc1CNC(=O)c1cnc2sc(N3CCC(C)CC3)nn2c1=O	nt	i	nt	nt	nt	i
CCc1ccc(-c2cc(C)no2)cc1S(=O)(=O)Nc1ccc(Cl)cc1	nt	16.4µM*	nt	nt	nt	?
COCCCNCCOCCOc1ccccc1-c1ccccc1	-1.8%	23.1µM*	-8.1%	-15.3%	1.2%	i
CC(=O)c1c(C)[nH]c(C(=O)OCC(=O)Nc2ccc(Cl)c(S(=O)(=O)N(C)C)c2)c1C	-4.2%	?	?	23.1µM*	?	?
FC(F)(F)c1cnc(N2CCN(C(=S)NCc3ccccc3)CC2)c(Cl)c1	?	i	-33.1%	?	?	?
Cc1nnc(SCC(=O)N2c3ccccc3Sc3ccccc32)n1N	23.1µM*	i	-11.6%	1.7%[9.24 µM]	9.2µM*	i
Cc1cccc(OCCNC(=O)c2cncc(Br)c2)c1	0.92µM*	i	2.0%	-0.6%	-3.0%	i
CN1CCN(c2ccc(CNS(=O)(=O)Cc3cccc(C(F)(F)F)c3)cc2)CC1	-4.8%	?	18.4µM*	-22.2%	17.6%	?
CC(C)Oc1ccc(C(=O)Nc2ccc(Cl)c(S(=O)(=O)Nc3ccc(Cl)cc3)c2)cc1	?	5.8µM*	?	-28.3%	?	?
Cc1ccc(C)n1-c1ccc(C(=O)NC2CCN(Cc3ccccc3)CC2)cc1	?	2.31µM*	0.2%	-11.2%	?	?
COc1ccccc1OCCn1c(NC(=O)c2ccccc2Cl)nc2ccccc21	nt	i	nt	nt	nt	i
Cc1noc(C)c1C(=O)N1CCCC(C(=O)c2cccc(C(F)(F)F)c2)C1 (stereo not drawn)	5.8µM*	i	13.8%	9.9%	-1.7%	i
O=C(CN1CCN(c2ccccn2)CC1)Nc1ccccc1Br	0.2%	i	3.0%	0.0%	13.0%	i
CCOC(=O)c1sc(NC(=O)CC(C)c2ccccc2)nc1C (stereo not drawn)	?	?	?	9.2µM*	27.0%	?
CCc1ccc(-c2nn(CC(=O)NCc3ccccc3)c3c2cnc2ccc(C)cc23)cc1	nt	?	nt	nt	nt	i
Cc1c(CCO)c(=O)n2c([nH]c3ccccc32)c1C#N	-6.9%	i	-1.8%	-8.0%	-3.7%	i
Cc1cccc(NC(=O)CSc2nc3ccccc3nc2N2CCCC2)c1	25.1%	?	-27.4%	?	20.6µM*	?
COc1ccc2oc(=O)c(-c3nc(C)cs3)cc2c1	0.5%	i	-2.5%[9.24 µM]	-2.7%	0.0%	?
COc1ccc(C2C(=O)N(CCc3ccccc3)CC(=O)N2C2CCCCC2)cc1 (stereo not drawn)	3.1%	3.66µM*	-5.8%	?	3.1%	i
O=c1c2c(nc3c(-c4cccc(Br)c4)c[nH]n13)CCCC2	?	i	-10.2%	-13.1%	-68.5%[0.0737 µM]	i
CCOC(=O)c1noc2ncnc(Nc3cccc(C(F)(F)F)c3)c12	nt	i	nt	nt	nt	i
CCOC(=O)c1cccc(NC(=O)c2ccc3nc(CCc4ccccc4)oc3c2)c1	nt	i	nt	nt	nt	i
O=C(c1ccccc1Cl)N1CCC(c2nc3ccccc3s2)CC1	nt	13µM*	nt	nt	nt	i
c1cnc(N2CCN(c3ncc4c(n3)CCNC4)CC2)nc1	nt	i	nt	nt	nt	i
O=C(c1cccc(S(=O)(=O)NCc2ccccc2)c1)N1CCN(c2ccccc2Cl)CC1	16.4µM*	i	?	?	?	?
SMILES	SW480 rereplic	KB-V1 cytotox	HT1080NT lethal	HT1080 IDH1KD tx	MCF10A rereplic	KB-3-1 cytotox
Cc1cccc(C(=O)Oc2ccccc2/C=N/NC(=O)c2ccc(NC(=O)C(C)(C)C)cc2)c1	2.0%	?	0.2%	3.7%	13.9%	i
CCC(c1nc2ccccc2c(=O)n1-c1nc2ccccc2s1)N1C(=O)c2ccccc2C1=O (stereo not drawn)	7.31µM*	3.66µM*	-7.4%	-7.4%	-50.0%	?
Cc1ccc2nc3c(c(Nc4cccc(O)c4)c2c1)CCC3	-4.6%	?	18.4µM*	?	?	?
NC(N)=N/N=C/c1ccc(OCc2ccc(Cl)cc2)cc1	-3.1%	20.6µM*	15.8µM*	?	1.4%	i
CCOc1ccc2[nH]c(=O)c(CN(CCc3ccccc3)C(=O)N3CCCC3)cc2c1	1.7%	i	-2.6%	-4.7%	-10.8%	i
COc1ccc(CNC(=O)c2ccc3c(c2)CCN3S(=O)(=O)c2ccc(C)cc2)cc1	nt	i	nt	nt	nt	i
CC(=O)NCCC(=O)Nc1nc(-c2cccs2)c(-c2cccs2)s1	-2.6%	i	1.0%	-3.2%	2.8%	i
CCOc1ccc2ncc3c(-c4ccccc4)nn(CC(=O)Nc4cccc(F)c4)c3c2c1	nt	i	nt	nt	nt	i
COc1ccc(-c2ccc3[nH]c4c(c3c2)CCN2C(=O)[C@@H]([C@H](C)O)[C@@H](N(C)C(=O)Nc3ccc(F)cc3)C[C@@H]42)cc1	nt	16.4µM*	?	?	nt	i
COc1cc(NC(=O)c2ccc(COc3ccccc3Br)o2)cc(OC)c1OC	10.2%	7.31µM*	-0.3%	5.2%	?	i
COc1ccccc1Nc1nnc(SCC(=O)Nc2nc(-c3ccc(F)cc3)cs2)s1	?	i	23.1µM*	?	66.3%	i
CCCCc1c(C)c2ccc(OC)c(/C(C)=N\O)c2oc1=O	-51.0%	5.8µM*	8.4%	6.8%	-2.1%	?
Cc1c(C(=O)NCC2COc3ccccc3O2)oc2ccc(S(=O)(=O)N3CCOCC3)cc12 (stereo not drawn)	0.3%	2.31µM*	10.1%	8.9%	?	?
Cc1cc(C)n2nc(C(=O)OCC(=O)c3ccccc3)nc2n1	8.2µM*	i	-4.3%	-29.2%	?	i
Cc1c(C(N)=O)nnn1-c1ccc(Br)cc1	nt	i	nt	nt	nt	i
Cc1ccc(S(=O)(=O)N(C)C)cc1NC(=O)C(C)N(C)CCOc1ccc(Cl)cc1 (stereo not drawn)	?	?	-1.8%	-20.9%	18.4µM*	i
CC1CN(C(=O)c2cccc(S(=O)(=O)N3CCN(c4ccc(F)cc4)CC3)c2)CC(C)O1 (stereo not drawn)	-3.9%	?	8.0%	1.2%	0.2%	i
